According to PubChem BioAssay (Tox21):
Inconclusive results are not listed. Calls of active or inactive are those of the source. Unless noted, the call rests on the fitted dose curve; in most records, active means well fitted curve in the direction sought with a large enough effect in the repeat runs; inconclusive means weak or mixed curves; inactive means no such curve, though single readings can be large; an effect the other way counts as inactive or inconclusive.

Assays:
[1] = qHTS assay to identify small molecule antagonists of the androgen receptor (AR) signaling pathway using the MDA cell line in the presence of 0.5 nM R1881 - cell viability counter screen (AID 1259242); further: nearly all actives have a fitted effect of over 45% in size
Outline: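 Cells seeded at 3,000/well and allowed 5 hr at 37C, 0% CO2 before compound transfer and R1881 (0.5 nM final) addition; 16 hr later, live-cell protease fluorescence indicated cytotoxicity.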

[2] = molecular target: Estrogen receptor (Homo sapiens) (UniProt P03372); assay: qHTS assay to identify small molecule antagonists of the estrogen receptor alpha (ER-alpha) signaling pathway using the BG1 cell line in the presence of 0.1 nM 17-beta-estradiol (AID 1259244); further: nearly all actives have a fitted effect of over 50% in size
Sequence of Estrogen receptor (Homo sapiens) (P03372 whole entry, looked up): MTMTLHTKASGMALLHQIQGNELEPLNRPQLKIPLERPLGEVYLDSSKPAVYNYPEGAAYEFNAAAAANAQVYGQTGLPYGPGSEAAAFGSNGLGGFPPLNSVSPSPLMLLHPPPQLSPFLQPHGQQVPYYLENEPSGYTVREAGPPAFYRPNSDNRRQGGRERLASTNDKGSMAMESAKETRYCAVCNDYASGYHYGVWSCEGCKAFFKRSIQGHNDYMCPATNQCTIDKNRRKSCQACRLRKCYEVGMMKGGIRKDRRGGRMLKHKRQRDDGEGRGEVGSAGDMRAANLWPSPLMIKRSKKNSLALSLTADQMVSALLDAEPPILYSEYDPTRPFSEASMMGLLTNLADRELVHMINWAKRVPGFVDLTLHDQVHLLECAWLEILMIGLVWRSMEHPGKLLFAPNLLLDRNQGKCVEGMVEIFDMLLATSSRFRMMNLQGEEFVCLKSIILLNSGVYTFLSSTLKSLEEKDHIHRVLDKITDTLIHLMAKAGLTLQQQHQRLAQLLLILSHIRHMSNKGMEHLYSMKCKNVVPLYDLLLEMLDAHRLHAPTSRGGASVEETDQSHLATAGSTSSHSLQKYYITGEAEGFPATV
Outline: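 Luciferase signal from VM7Luc4E2 ERE-reporter cells, co-dosed with test compound and 0.1 nM final 17beta-estradiol for 22 h, read with ONE-Glo.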

[3] = qHTS assay to identify small molecule HDAC inhibitors (AID 1259364);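 further: wild-type HCT-116 cells with endogenous class I/II HDAC activity; top concentration of the series differs between compounds; nearly all actives have a fitted effect of over 45% in size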
Outline: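 HCT-116 wt cells, 1,500/well, overnight attach. Compounds (DMSO) 2 h, 37 °C. HDAC-Glo I/II, 30 min RT. Luminescence.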

[4] = qHTS assay to identify small molecule HDAC inhibitors - cell viability counter screen (AID 1259365); further: series mostly up to about 92 µM; nearly all actives have a fitted effect of over 50% in size
Outline: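 Luminescence from CellTiter-Glo, developed 30min at room temperature, reports viability of wild-type HCT-116 cells treated 2hr with compounds at 37 C and 5% CO2 after overnight plating.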

[5] = qHTS assay to identify small molecule antagonists of the sonic hedgehog signaling (Shh) pathway - cell viability counter screen (AID 1259367); further: nearly all actives have a fitted effect of over 55% in size
Outline: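 CellTiter-Fluor signal in conditioned medium-stimulated 3T3 Gli1-Luc cells, 23 hr compound exposure, 37C.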

[6] = qHTS assay to identify small molecule agonists of the sonic hedgehog signaling (Shh) pathway (AID 1259368; calls by dose curve;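 further: NIH/3T3-derived 3T3Gli1-Luc cells carrying a stable Gli1-driven firefly luciferase reporter; series mostly up to about 92 µM; nearly all actives have a fitted effect of over 15% in size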)
Outline: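 Following a 24 hr incubation with DMSO-dissolved compounds at 37 C, 5% CO2, Gli1-Luc NIH/3T3-derived cells received luciferase reagent for 30 min at room temperature prior to luminescence measurement.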

[7] = qHTS assay to identify small molecule agonists of the androgen receptor (AR) signaling pathway in the presence of an antagonist - cell viability counter screen (AID 1259379);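 further: MDA-kb2 human breast cancer cells carrying an MMTV luciferase reporter; series mostly up to about 92 µM; nearly all actives have a fitted effect of over 25% in size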
Outline: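 Each compound was tested at 15 concentrations on MDA-kb2 cells in the presence of 3.0uM nilutamide. Viability was measured by CellTiter-Fluor fluorescence after a 16 hr incubation at 37C in a CO2-free atmosphere.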

[8] = qHTS assay to identify small molecule agonists of the estrogen receptor beta (ER-beta) signaling pathway - cell viability counter screen (AID 1259380); further: nearly all actives have a fitted effect of over 30% in size; further: potency means the concentration at half of the fitted maximal effect
Outline: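 Compounds dissolved in DMSO were pin-transferred onto ER-beta-UAS-bla HEK293T cells that had settled 6 hr, and exposure ran 16 hr at 37C. Following the reporter read, CellTiter-Glo luminescence after 30 min at room temperature indicated cytotoxicity.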

[9] = qHTS assay to identify small molecule antagonists of the estrogen receptor beta (ER-beta) signaling pathway - cell viability counter screen (AID 1259382);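 further: HEK293T cells carrying ER-beta-UAS-bla reporter stimulated with estradiol; series mostly up to about 92 µM; nearly all actives have a fitted effect of over 55% in size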
Outline: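 CellTiter-Glo ATP luminescence measured after the LiveBLAzer read in the same wells; ER-beta-UAS-bla HEK293T cells, 16 hr compound treatment with 1nM 17-beta-estradiol agonist at 37C, 5% CO2.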

[10] = molecular target: Estrogen receptor (Homo sapiens) (UniProt P03372); assay: qHTS assay to identify small molecule agonists of the estrogen receptor alpha (ER-alpha) signaling pathway in the presence of an antagonist (AID 1259383; calls by dose curve; further: top concentration of the series differs between compounds; nearly all actives have a fitted effect of over 15% in size)
Outline: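 Luminescent ERE-luciferase reporter, VM7Luc4E2 cells (endogenous ER-alpha); 10.0nM ICI-182,780 final; 15-point compound titration; 22hr at 37C; ONE-Glo, 30min RT.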

[11] = qHTS assay to identify small molecule agonists or antagonists of the thyroid stimulating hormone receptor (TSHR) signaling pathway - wild type cell line counter screen (AID 1259384; calls by dose curve)
Outline: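 Counter screen in untransfected Hek293: compounds (15-point titration, triplicate) plus phosphodiesterase inhibitor Ro20-1724 added after 18 h plating; 30 min RT. Intracellular cAMP via competitive d2/cryptate immunoassay, 1 h incubation.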

[12] = molecular target: Thyrotropin receptor (Homo sapiens) (UniProt P16473); assay: qHTS assay to identify small molecule antagonists of the thyroid stimulating hormone receptor (TSHR) signaling pathway (AID 1259385; calls by dose curve; further: nearly all actives have a fitted effect of over 20% in size)
Sequence of Thyrotropin receptor (Homo sapiens) (P16473 whole entry, looked up): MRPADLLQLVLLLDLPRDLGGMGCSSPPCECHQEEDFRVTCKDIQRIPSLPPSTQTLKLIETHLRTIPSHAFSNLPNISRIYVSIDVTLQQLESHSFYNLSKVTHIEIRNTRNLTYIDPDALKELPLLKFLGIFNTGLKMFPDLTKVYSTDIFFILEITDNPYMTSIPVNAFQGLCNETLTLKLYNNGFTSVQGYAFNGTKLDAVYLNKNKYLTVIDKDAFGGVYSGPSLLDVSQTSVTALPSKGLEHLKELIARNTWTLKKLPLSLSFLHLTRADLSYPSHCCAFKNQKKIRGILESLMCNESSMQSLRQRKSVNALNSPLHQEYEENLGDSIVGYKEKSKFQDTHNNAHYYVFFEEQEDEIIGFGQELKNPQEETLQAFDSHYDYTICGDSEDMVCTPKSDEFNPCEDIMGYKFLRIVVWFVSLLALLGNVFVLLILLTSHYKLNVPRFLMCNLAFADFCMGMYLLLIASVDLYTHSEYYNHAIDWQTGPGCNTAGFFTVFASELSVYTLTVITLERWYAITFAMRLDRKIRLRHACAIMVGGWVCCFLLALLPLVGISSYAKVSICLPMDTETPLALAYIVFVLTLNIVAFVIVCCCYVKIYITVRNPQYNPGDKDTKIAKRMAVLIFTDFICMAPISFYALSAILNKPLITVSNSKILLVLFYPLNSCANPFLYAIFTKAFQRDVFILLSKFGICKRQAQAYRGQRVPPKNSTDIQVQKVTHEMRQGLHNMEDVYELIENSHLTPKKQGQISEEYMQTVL
Outline: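 Antagonist mode: compound-treated TSHR-expressing HEK293 cells were stimulated with 1.5 ng/mL TSH (final) in presence of Ro20-1724 for 30 min at RT. HTRF cAMP detection after 1 h; each compound tested at 15 concentrations, triplicate.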

[13] = qHTS assay to identify small molecule agonists of the estrogen receptor alpha (ER-alpha) signaling pathway in the presence of an antagonist - cell viability counter screen (AID 1259386);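 further: series mostly up to about 92 µM; cells exposed to compounds for 22 h at 37 °C before the viability read; nearly all actives have a fitted effect of over 30% in size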
Outline: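 Using estrogen-depleted VM7Luc4E2 cells, the 15-concentration compound series was applied together with 10.0nM ICI-182,780 and incubated 22hr at 37C/5% CO2. Cell viability was then scored by CellTiter-Fluor.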

[14] = qHTS assay to identify small molecule phospholipidosis (PLD) inducers (AID 1259344; active means well fitted curve in the direction sought with a large enough effect; an effect the other way counts as inactive or inconclusive)
Outline: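 Accumulated phospholipid, stained red by LipidTOX during 24 h compound treatment of HepG2 cells at 37 C, is quantified from images as pit number and intensity, normalised per cell using Hoechst-stained nuclei.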

[15] = qHTS assay to identify small molecule agonists of the sonic hedgehog signaling (Shh) pathway - cell viability counter screen (AID 1259366); further: nearly all actives have a fitted effect of over 50% in size; further: potency means the concentration at half of the fitted maximal effect
Outline: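 Cytotoxicity counter screen run in the same wells as the Shh reporter assay. NIH/3T3 cells carrying a Gli1 response element–driven luciferase were treated with DMSO-dissolved compounds for 24hr, and live-cell protease activity was measured with CellTiter-Fluor.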

[16] = qHTS assay to identify small molecule antagonists of the sonic hedgehog signaling (Shh) pathway (AID 1259369; calls by dose curve; further: nearly all actives have a fitted effect of over 45% in size; further: potency means the concentration at half of the fitted maximal effect)
Outline: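 Read-out is luminescence from a firefly luciferase gene controlled by the Gli1 response element, in 3T3Gli1-Luc cells pre-incubated 4hr then exposed to compounds and conditioned medium for 24hr.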

[17] = molecular target: Estrogen receptor beta (Homo sapiens) (UniProt Q92731); assay: qHTS assay to identify small molecule agonists of the estrogen receptor beta (ER-beta) signaling pathway (AID 1259377; active means well fitted activation curve with a large enough effect in the signal ratio in the repeat runs, not every such curve was filed as active; the % refers to the signal ratio; further: potency means the concentration at half of the fitted maximal effect)
Sequence of Estrogen receptor beta (Homo sapiens) (Q92731 whole entry, looked up): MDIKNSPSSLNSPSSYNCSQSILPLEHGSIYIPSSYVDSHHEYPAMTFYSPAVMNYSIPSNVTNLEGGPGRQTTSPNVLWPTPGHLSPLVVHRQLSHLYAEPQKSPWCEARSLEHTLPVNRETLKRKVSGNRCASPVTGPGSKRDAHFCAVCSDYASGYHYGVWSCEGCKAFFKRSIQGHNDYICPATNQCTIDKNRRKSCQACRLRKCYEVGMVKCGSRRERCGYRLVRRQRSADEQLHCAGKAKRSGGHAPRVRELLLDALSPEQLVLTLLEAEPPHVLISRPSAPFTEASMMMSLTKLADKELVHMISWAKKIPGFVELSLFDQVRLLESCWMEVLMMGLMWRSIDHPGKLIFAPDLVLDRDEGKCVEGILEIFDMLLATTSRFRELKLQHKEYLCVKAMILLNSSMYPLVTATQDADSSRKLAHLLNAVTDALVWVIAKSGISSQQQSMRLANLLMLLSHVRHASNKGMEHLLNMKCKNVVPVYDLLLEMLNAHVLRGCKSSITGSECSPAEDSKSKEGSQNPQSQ
Outline: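 HEK293T ER-beta-UAS-bla; 2% charcoal-stripped FBS; cells pre-incubated 6 hr, compound 16 hr, 37C/5% CO2; LiveBLAzer B/G FRET substrate 2 h RT; fluorescence intensity read.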

[18] = molecular target: Estrogen receptor beta (Homo sapiens) (UniProt Q92731); assay: qHTS assay to identify small molecule antagonists of the estrogen receptor beta (ER-beta) signaling pathway (AID 1259378; active means well fitted inhibition curve with a large enough effect in the signal ratio in the repeat runs, not every such curve was filed as active; the % refers to the signal ratio)
Outline: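 Antagonist mode: compounds added to beta-lactamase reporter HEK293T ER-beta-UAS cells stimulated with E2 (1nM final), 16 hr at 37C. LiveBLAzer B/G FRET substrate, 2 hours room temperature, fluorescence read-out.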
On the % scale 0 is the no-effect control and ±100 the full control effect.

NC(=O)C(c1ccccc1)(c1ccccc1)[C@@H]1CCN(CCc2ccc3c(c2)CCO3)C1
inactive: Potency [1] | Potency [2] | Potency [3] | Potency [4] | Potency [5] | outcome [6] | Potency [7] | Potency [8] | Potency [9] | Potency [10] | Potency [11] | Potency [12] | Potency [13]

CCCCO
inactive: Potency [1] | Potency [14] | Potency [3] | Potency [4] | Potency [15] | Potency [5] | outcome [6] | Potency [16] | Potency [17] | Potency [18] | Potency [7] | Potency [8] | Potency [9] | Potency [11] | Potency [12] | Potency [13]

O=C(O)c1ccc(-n2nc(-c3ccccc3O)nc2-c2ccccc2O)cc1
inactive: Potency [1] | PLD induction [14] -4.07% [at 1.53 µM] | Potency [3] | Potency [4] | Potency [15] | Potency [5] | outcome [6] | Potency [7] | Potency [8] | Potency [9] | Potency [10] | Potency [13]

C#C[C@]1(O)CC[C@H]2[C@@H]3CCc4cc(OC5CCCC5)ccc4[C@H]3CC[C@@]21C
active: Potency [17] 6.68 µM | Potency [8] 29.8 µM
inactive: Potency [1] | Potency [14] | Potency [3] | Potency [4] | Potency [15] | Potency [5] | outcome [6] | Potency [16] | Potency [7] | Potency [11] | Potency [13]

CCCCC(CC)COC(=O)CCCCCCCCC(=O)OCC(CC)CCCC (stereo unspecified)
inactive: Potency [1] | Potency [2] | Potency [3] | Potency [4] | Potency [15] | Potency [5] | Potency [16] | Potency [7] | Potency [8] | Potency [9] | Potency [10] | Potency [11] | Potency [12] | Potency [13]

N=c1ccn2c(n1)O[C@H]1[C@H](O)[C@@H](CO)O[C@H]12
inactive: Potency [1] | Potency [14] | Potency [3] | Potency [4] | Potency [15] | Potency [5] | outcome [6] | Potency [16] | Potency [7] | Potency [8] | Potency [9] | Potency [10] | Potency [11] | Potency [12] | Potency [13]

CCCOC(C(=O)OC1CCN(C)CC1)(c1ccccc1)c1ccccc1
active: Potency [15] 13.3 µM | Potency [16] 21.1 µM | Potency [8] 26.6 µM
inactive: Potency [1] | Potency [2] | Potency [3] | Potency [4] | outcome [6] | Potency [17] | Potency [10] | Potency [11] | Potency [12] | Potency [13]
